Compound activity from PubChem BioAssay.
aSyn UTR act: Activators via SNCA 5'UTR binding, MLPCN. alpha-synuclein 5'UTR reporter, activators screen. activity score, % (tested at 7.5 µM), hits read low. 300,000 compounds, 7.1% hits. AID 1814, 2009; in the data active means activity score below about -60%
* hit, by the source's call. The list is a sample of the results.

SMILES	aSyn UTR act
O=C(CCC(=O)c1ccc[nH]1)c1ccc(Cl)cc1	-115.8*
CN1C2CCC1/C(=C\c1ccccc1)C(=O)/C2=C\c1ccccc1	-185.1*
CC(=O)c1ccc(N2Cc3ccccc3C2=NC(=O)c2cccs2)cc1	-69.4*
O=C(CNC(=S)NC(=O)c1cccs1)c1ccccc1	-74.3*
O=C(CSc1nnc(-c2cccnc2)o1)Nc1ccc(Br)cc1	-76.7*
COc1cc2nc(Nc3ccc(C)c(C)c3)nc(N)c2cc1OC	-131.3*
COc1ccc(/C(N)=N/OC(=O)c2ccc(C)c([N+](=O)[O-])c2)cc1	-165.4*
Cc1onc(-c2ccccc2Cl)c1C(=O)NCc1ccco1	-80.2*
Cc1cnn(C(=S)NCCc2ccccc2)c1	-136.0*
Clc1ccccc1Nc1nc(-c2cccnc2)cs1	-185.3*
COc1ccc(C(=O)/C=C/Nc2ccccn2)c(OC)c1	-159.9*
CCCC(=O)Nc1ccc2oc(-c3cccnc3)nc2c1	-79.8*
O=C(Cc1cccs1)Nc1ccc(-c2nc3ccccc3[nH]2)cc1	-263.4*
CCC(C)NC(=O)c1cc(Cl)c(NC(=O)C2=C(C)OCCS2)cc1OC (stereo unspecified)	-62.5*
O=C(N/N=C/c1cccc(F)c1)c1cc(-c2ccco2)nc2ccccc12	-120.2*
CC(C)(C)c1ccc(OCc2ccc(C(=O)N3CCOCC3)o2)cc1	-119.3*
C(=N\Nc1nncc2ccccc12)/c1ccccn1	97.8
C/C(=N\N=C(/C)c1cccc(N)c1)c1cccc(N)c1	-111.4*
Cc1nc2cc(C(=O)O)ccc2s1	-176.6*
O=[n+]1cc(-c2cc3ccccc3o2)n([O-])c2c1CCCC2	-91.5*
CC(=O)N/N=C/c1ccccc1OCCOc1cccc(C)c1	-76.4*
Cc1ccc(N=c2sc(C)c(C)n2C)cc1	-178.0*
Cc1ccc(-c2cnc(-c3ccncc3)o2)cc1	-156.8*
O=C(N/N=C\c1ccc2c(c1)OCO2)c1ccco1	-102.5*
Nc1ccccc1C#Cc1ccccc1	-162.2*
SMILES	aSyn UTR act
Cn1cc(C(=O)Nc2ccc3c(c2)CCC3)cn1	-104.9*
CC(=O)Nc1sc(NC(=O)c2ccc(Cl)cc2)nc1-c1cccs1	-72.9*
O=C(Nc1c2c(nn1-c1ccc(F)cc1)CS(=O)(=O)C2)C1CCCC1	-62.2*
CCN(CC(=O)Nc1ccc2c(c1)OCCO2)C(=O)/C=C/c1cccc(OC)c1OC	-93.2*
COc1ccc(/C=N/NC(=O)c2sccc2C)c2ccccc12	-110.2*
Nc1cccc2c1C(=O)N(C(=O)/C=C/c1cccc(Br)c1)C2=O	-160.3*
O=C(NCc1ccccn1)Nc1ccc2c(c1)OCO2	-91.9*
CCCCc1ccc(NC(=O)CC(C)C)cc1	-69.7*
Cc1nc2cc(NCc3nc4ccccc4n3Cc3ccccc3)ccc2n1C	-96.3*
O=C(N/N=C/C(Cl)=C\c1ccccc1)c1ccco1	-223.8*
CC(C)(C)NC(=O)Nc1ccc(Br)cc1	-138.4*
O=C(NCc1ccc(Cl)cc1)c1cnn2ccccc12	-141.5*
O=C(COc1ccccc1)Nc1cccc(-c2nc3cc4ccccc4cc3[nH]2)c1	-140.2*
O=C(CCS(=O)(=O)c1ccccc1)Nc1nc2cc3c(cc2s1)OCO3	-64.6*
COc1ccc(-c2nnc(SCC(=O)N3CCOCC3)o2)cc1	-105.4*
O=[N+]([O-])c1ccc(-c2cn(-c3ccccc3)c(=S)[nH]2)cc1	-100.6*
O=C(Nc1ccc(Cl)cc1)c1csc(-c2ccccc2)n1	-68.0*
Cc1ccc(S(=O)(=O)N/N=c2\oc3ccccc3cc2C(=O)Nc2cccc(C)c2)cc1	-85.2*
CCOC(=O)c1cnn2c(C)cc(-c3ccccc3)nc12	-119.8*
COc1ccccc1Nc1nc(NCC(C)C)nc(N)c1[N+](=O)[O-]	77.3
CN(C)c1ccc(N=Cc2nc(-c3ccccc3)oc2OC(=O)c2cccc(Br)c2)cc1	-165.9*
Cc1ccc2c(c1)C(=O)C(=O)N2CCCOc1ccccc1C	-110.1*
C/C(=N\NC(=O)c1ccco1)c1ccc(NC(=O)c2cccs2)cc1	-105.8*
Cc1cc(C)nc(Nc2ccc(C(=O)O)cc2)n1	-156.7*
COc1ccccc1-c1c(C#N)c(N)nc2c1CCc1ccccc1-2	-196.3*
SMILES	aSyn UTR act
Cc1sc(NC(=S)Nc2ccc(F)cc2)c(C(N)=O)c1C	-87.4*
Cc1nn(C(C)(C)C)c(C)c1/C=N/OC(=O)Nc1ccc(Cl)cc1	94.2
NNc1nc2ccc(Cl)cc2s1	-139.7*
CC(SCc1ccccc1)C(=O)Nc1ccc2c(c1)OCO2 (stereo unspecified)	-66.5*
Cc1nc2c(-c3ccc(Cl)cc3)c(C)[nH]n2c(=O)c1Cc1ccccc1	77.8
C=CCSc1nc2c(cnn2-c2ccccc2)c(=O)n1N	74.2
Cc1nc2nc(NC(=O)c3ccco3)nn2c(C)c1Cl	-94.5*
C#CCOc1ccc(/C=C2\SC(=S)N(Cc3cccnc3)C2=O)cc1	-81.5*
Brc1ccc(/C=N/Nc2ccccn2)cc1	-193.2*
N#Cc1ccccc1NC(=O)COc1ccc2c(c1)OCO2	-130.1*
CN(C)c1ccc(N/C=C/C(=O)c2ccco2)cc1	-105.1*
